Bioassay records as filed in PubChem BioAssay.
C diff HTS – C. difficile growth inhibitors, primary screen, HTS; growth activity, negative = inhibition, % at 16 µg/mL (by protocol); 86,000 compounds, 0.25% hits; Clostridium difficile clinical isolate growth, OD600, 24 h; active compounds read low;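 active means mean growth activity at or below -80% and every replicate also at or below -80%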
Pf Dd2 inh – P. falciparum Dd2 growth inhibitors, primary screen, SYBR Green fluorescence, single dose replicates. activity change, % at 10 µM. 94,000 compounds, 2.3% hits. 72 h; active compounds read low; in the data active means activity change below about -80%
Numbers stand for hits; i = inactive; nt = no result given; ! = repeats disagree. Hits are enriched below; roughly 2.3% of the tested compounds scored in any of these assays.

SMILES	C diff HTS	Pf Dd2 inh
O=C(NCC[C@H]1CC[C@H](NC(=O)C2CC2)[C@@H](CO)O1)Nc1ccc(C(F)(F)F)cc1	-99.4	i
O=C(c1ccccc1F)N1CC2(C1)[C@H](c1ccccc1)[C@@H](CO)N2CC1CCCC1	i	i
COc1ccc(NC(=O)N(C)C[C@@H]2OCCCC[C@@H](C)Oc3ccc(NC(=O)c4ccccc4)cc3C(=O)N([C@@H](C)CO)C[C@@H]2C)cc1	i	i
CCCNC(=O)C[C@H]1CC[C@@H]2[C@H](COC[C@@H](O)CN2C(=O)Nc2ccc(Cl)c(Cl)c2)O1	i	i
O=C(C1CC1)N1C[C@@H]2N[C@H](C1)C2c1ccc(-c2cccc(F)c2)cc1 (stereo partly specified)	i	-81!
CC=Cc1ccc2n(c1=O)C[C@H]1[C@H](CO)[C@@H](C(=O)NCCC)N(CC3CC3)[C@@H]21 (mixture of isomers)	i	i
COc1cccc(C#Cc2cnc3c(c2)C(=O)N([C@@H](C)CO)C[C@@H](C)[C@H](CN(C)C(=O)C2CCOCC2)O3)c1	i	i
COCC(=O)N(C)C[C@H]1Oc2ncc(C#Cc3ccccc3OC)cc2C(=O)N([C@@H](C)CO)C[C@H]1C	i	i
C[C@@H]1CN([C@@H](C)CO)C(=O)c2cccc(NC(=O)C3CC3)c2O[C@@H]1CN(C)C(=O)Nc1ccc(C(F)(F)F)cc1	i	-88.7
CC(C)CC#Cc1ccc2c(c1)O[C@@H](CN(C)Cc1cccc(F)c1)[C@@H](C)CN([C@H](C)CO)S2(=O)=O	i	i
COc1ccc(S(=O)(=O)N2CC[C@H]3[C@H](CO)Nc4ccc(C#Cc5ccccc5OC)cc4[C@H]32)cc1	i	i
COc1ccc2c3c([nH]c2c1)[C@@H](CO)N(C(=O)Nc1c(C)noc1C)CC31CN(CC2CCCCC2)C1	i	i
CC(=O)N[C@H]1CC[C@@H](CCNC(=O)Nc2ccc(C(F)(F)F)cc2)O[C@@H]1CO	i	i
O=S(=O)(c1ccccc1)N1CCCCN2[C@@H](CO)[C@@H](c3ccc(-c4cncnc4)cc3)[C@@H]2C1	i	i
C[C@@H]1CN([C@@H](C)CO)C(=O)c2cc(NC(=O)Nc3ccc4c(c3)OCO4)ccc2O[C@@H](C)CCCCO[C@H]1CN(C)C(=O)Nc1cccc2ccccc12	i	i
COc1ccccc1CN1[C@H](CO)[C@@H](c2ccccc2)C12CN(C(C)=O)C2	i	i
O=C(NCC[C@H]1CC[C@H](NC(=O)C2CC2)[C@H](CO)O1)Nc1ccc(C(F)(F)F)cc1	i	i
C[C@H](CO)N1C[C@H](C)[C@@H](CN(C)Cc2ccc3c(c2)OCO3)Oc2ccc(NS(=O)(=O)c3ccc(Cl)cc3)cc2CC1=O	i	i
C/C=C/c1ccc([C@H]2[C@H](CO)N[C@H]2CN(C(=O)C2CCCC2)C(C)C)cc1	i	i
C[C@H]1CN([C@@H](C)CO)C(=O)c2c(c3ccccc3n2C)-c2ccccc2CO[C@H]1CN(C)C(=O)Nc1ccccc1C(F)(F)F	i	-84
COc1cccc(C#Cc2cnc3c(c2)C(=O)N([C@H](C)CO)C[C@H](C)[C@@H](CN(C)C(=O)C2CCCCC2)O3)c1	i	-87
C[C@@H]1CCCCO[C@H](CN(C)CC2CCCCC2)[C@@H](C)CN([C@H](C)CO)C(=O)c2cc(NC(=O)Nc3cccc4ccccc34)ccc2O1	i	i
Cc1ccc(S(=O)(=O)Nc2cccc3c2O[C@@H](CN(C)C(=O)Nc2ccccc2)[C@@H](C)CN([C@H](C)CO)C3=O)cc1	i	i
COc1ccc2c3c([nH]c2c1)[C@H](CO)N(Cc1ccc(Cl)cc1)CC31CN(Cc2nccs2)C1	i	-86
Cc1ccc(NC(=O)Nc2ccc3c(c2)C(=O)N(C)[C@@H]2CC[C@@H](CC(=O)O)O[C@@H]2CO3)cc1	i	i
SMILES	C diff HTS	Pf Dd2 inh
COc1ccc(C#Cc2ccc3c(c2)O[C@H](CN(C)C(=O)Nc2cccc(OC)c2)[C@@H](C)CN([C@@H](C)CO)S3(=O)=O)cc1	nt	-85
C[C@@H]1CN([C@@H](C)CO)C(=O)c2cccc(NS(C)(=O)=O)c2O[C@H]1CN(C)C(=O)Nc1cccc2ccccc12	i	i
COc1ccc2c3c([nH]c2c1)[C@H](CO)N(Cc1nccs1)CC31CN(Cc2ccncc2)C1	i	i
C[C@H]1CN([C@@H](C)CO)C(=O)c2cc(C#Cc3ccc(F)cc3)cnc2O[C@@H]1CN(C)S(C)(=O)=O	i	i
O=C(C[C@@H]1CC[C@H]2[C@@H](COC[C@@H](O)CN2CCc2ccccc2)O1)NCc1ccc(Oc2ccccc2)cc1	nt	i
CN(C)C(=O)c1ccc(-c2ccc3c(c2)[C@H]2[C@H](CCN2Cc2ccc4c(c2)OCO4)[C@@H](CO)N3)cc1	i	i
C[C@@H]1CCCCO[C@H](CN(C)Cc2ccc(C(F)(F)F)cc2)[C@@H](C)CN([C@@H](C)CO)C(=O)c2cc(NC(=O)C3CCCCC3)ccc2O1	i	-84.6
COc1ccc2c3c([nH]c2c1)[C@H](CO)N(C(=O)C1CC1)CC31CCN(Cc2nccs2)CC1	i	i
C[C@@H]1CCCCO[C@H](CN(C)Cc2ccncc2)[C@@H](C)CN([C@@H](C)CO)C(=O)c2cc(NC(=O)C3CCCCC3)ccc2O1	i	-84.9
COc1cccc(C#Cc2cnc3c(c2)C(=O)N([C@H](C)CO)C[C@@H](C)[C@H](CN(C)C(=O)C2CCCCC2)O3)c1	i	i
COc1cccc(C#Cc2cnc3c(c2)C(=O)N([C@H](C)CO)C[C@H](C)[C@@H](CN(C)C(=O)C2CCOCC2)O3)c1	i	-81
COc1cc(CN2CC3(CN(C(=O)NC(C)C)C3)c3c(n(C)c4cc(OC)ccc34)[C@H]2CO)cc(OC)c1	i	i
C[C@H](CO)N1C[C@H](C)[C@H](CN(C)C(=O)Nc2cccc3ccccc23)OCCCC[C@H](C)Oc2ccc(NC(=O)Nc3ccc(F)cc3)cc2C1=O	i	i
N#C[C@@H]1[C@H](c2ccc(-c3cccnc3)cc2)[C@@H](CO)N1C(=O)C1CC1	i	i
C[C@@H]1CN([C@@H](C)CO)S(=O)(=O)c2ccc(C#CCN(C)C)cc2O[C@@H]1CN(C)Cc1ccccc1F	i	i
O=C(C[C@H]1CC[C@@H]2[C@H](COC[C@H](O)CN2S(=O)(=O)c2cccc(F)c2)O1)NCCCN1CCOCC1	nt	i
C[C@H](CO)N1C[C@H](C)[C@@H](CN(C)Cc2ccccc2)Oc2c(NC(=O)c3ccc(-c4nccs4)cc3)cccc2C1=O	i	i
C[C@@H]1CN([C@@H](C)CO)S(=O)(=O)c2ccc(C#CC3(O)CCCC3)cc2O[C@H]1CN(C)C(=O)c1ccccc1	i	-86
Cc1ccc(S(=O)(=O)N(C)C[C@@H]2OCCCC[C@H](C)Oc3ccc(NC(=O)NC4CCCCC4)cc3C(=O)N([C@H](C)CO)C[C@H]2C)cc1	i	-85
CC(C)CC#Cc1ccc2c(c1)O[C@@H](CN(C)Cc1cccc(F)c1)[C@H](C)CN([C@@H](C)CO)S2(=O)=O	i	-84
O=C(C[C@H]1CC[C@H]2[C@@H](COC[C@H](O)CN2C(=O)Nc2ccc(Cl)c(Cl)c2)O1)NCc1ccncc1	-97!	i
C/C=C/c1ccc([C@H]2[C@@H](CO)N(CC3CC3)[C@H]2CNS(C)(=O)=O)cc1	i	i
O=C(C[C@@H]1CC[C@H]2[C@@H](COC[C@@H](O)CN2C(=O)Nc2ccc(Cl)c(Cl)c2)O1)NCc1ccc(Cl)cc1	-91	i
